# Inconclusive results are not listed. Where a call stands in place of a potency, no number is given. Values without a mark were called inactive. Active and inactive are the calls of the source. Unless noted, calls follow the shape of the dose curve; as a rule, active = well fitted curve in the direction sought with a large enough effect in the repeat runs; inconclusive = weak or mixed curves; inactive = no such curve, though single readings can be large; an effect the other way counts as inactive or inconclusive.
# Tests used:
# [1] = molecular target: Retinoic acid receptor RXR-alpha (Homo sapiens) (UniProt P19793); experiment: qHTS assay to identify small molecule agonists of the RXR signaling pathway (AID 1159527; calls by dose curve; also: nearly all actives have a fitted effect of over 35% in size)
# Chain of Retinoic acid receptor RXR-alpha (Homo sapiens) (P19793 whole entry, looked up): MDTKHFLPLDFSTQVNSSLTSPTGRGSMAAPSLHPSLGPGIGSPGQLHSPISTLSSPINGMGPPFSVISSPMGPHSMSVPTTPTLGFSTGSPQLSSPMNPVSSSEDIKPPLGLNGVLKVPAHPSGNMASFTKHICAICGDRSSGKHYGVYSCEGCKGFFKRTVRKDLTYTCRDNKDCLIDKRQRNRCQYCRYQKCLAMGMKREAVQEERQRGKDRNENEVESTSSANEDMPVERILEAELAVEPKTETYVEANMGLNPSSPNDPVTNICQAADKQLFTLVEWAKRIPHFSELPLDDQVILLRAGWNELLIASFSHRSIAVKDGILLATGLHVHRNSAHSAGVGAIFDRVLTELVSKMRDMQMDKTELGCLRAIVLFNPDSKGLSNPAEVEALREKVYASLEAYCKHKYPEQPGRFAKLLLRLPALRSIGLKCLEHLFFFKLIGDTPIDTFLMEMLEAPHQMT
# Procedure, shortened: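 Fluorescence ratio readout (460 vs 530 nm) from GeneBLAzer RXR-alpha HEK 293T cells after 16 hr compound treatment; cells seeded 5 hr beforehand in low-serum, charcoal-stripped medium.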
# [2] = qHTS assay to identify small molecule agonists of the RXR signaling pathway - cell viability counter screen (AID 1159529);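 also: HEK 293T cells carrying an RXR-alpha UAS beta-lactamase reporter; nearly all actives have a fitted effect of over 50% in size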
# Procedure, shortened: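 Viability read-out for the RXR-alpha agonist qHTS: luminescent CellTiter-Glo signal after 30 min at RT. HEK 293T bla reporter cells, 2% charcoal-stripped FBS, 16 hr compound incubation; tetraoctyl ammonium bromide as cytotoxic control.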
# [3] = qHTS assay to identify small molecule antagonists of the retinoid acid receptor (RAR) signaling pathway - cell viability counter screen (AID 1159551); also: nearly all actives have a fitted effect of over 35% in size
# Procedure, shortened: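 Measured by luminescent ATP detection, viability reflects C3RL4 cells treated 6 h at 37 C with test chemicals in the presence of 1 uM (final) retinol.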
# [4] = qHTS assay to identify small molecule antagonists of the retinoic acid receptor (RAR) signaling pathway (AID 1159552; also: nearly all actives have a fitted effect of over 50% in size)
# Procedure, shortened: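 Using a RARE-driven luciferase construct in C3RL4 cells, retinol at 1 uM final provided the agonist stimulus while compounds were co-applied. After 6 hours at 37 C, luminescence was recorded to flag inhibitors of retinol signaling.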
# [5] = qHTS assay to identify small molecule agonists of the retinoic acid receptor (RAR) signaling pathway (AID 1159553); settings: C3RL4 RARE luciferase reporter, agonist, 6 h; activation: at 73.3 µM (top of the series)
# Procedure, shortened: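 6 hr compound exposure (DMSO vehicle) of overnight-plated C3RL4 RARE-luc cells at 37 C; luminescence quantified after 30 min RT with luciferase reagent.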
# [6] = qHTS assay to identify small molecule antagonists of the estrogen related receptor (ERR) signaling pathway from Tox21 library - cell viability counter screen (AID 1224834); also: nearly all actives have a fitted effect of over 30% in size
# Procedure, shortened: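 Seeded ERR cells were rested 6 h at 37 C/5% CO2 before compounds, positive and negative controls or DMSO were added. Incubation continued for 17.5 h, and viability was then quantified by CellTiter-Fluor fluorescence.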
# [7] = molecular target: Luciferin 4-monooxygenase (Photinus pyralis) (UniProt P08659); experiment: qHTS assay to identify small molecule inhibitors of firefly luciferase (AID 1224835); also: nearly all actives have a fitted effect of over 25% in size
# Chain of Luciferin 4-monooxygenase (Photinus pyralis) (P08659 whole entry, looked up): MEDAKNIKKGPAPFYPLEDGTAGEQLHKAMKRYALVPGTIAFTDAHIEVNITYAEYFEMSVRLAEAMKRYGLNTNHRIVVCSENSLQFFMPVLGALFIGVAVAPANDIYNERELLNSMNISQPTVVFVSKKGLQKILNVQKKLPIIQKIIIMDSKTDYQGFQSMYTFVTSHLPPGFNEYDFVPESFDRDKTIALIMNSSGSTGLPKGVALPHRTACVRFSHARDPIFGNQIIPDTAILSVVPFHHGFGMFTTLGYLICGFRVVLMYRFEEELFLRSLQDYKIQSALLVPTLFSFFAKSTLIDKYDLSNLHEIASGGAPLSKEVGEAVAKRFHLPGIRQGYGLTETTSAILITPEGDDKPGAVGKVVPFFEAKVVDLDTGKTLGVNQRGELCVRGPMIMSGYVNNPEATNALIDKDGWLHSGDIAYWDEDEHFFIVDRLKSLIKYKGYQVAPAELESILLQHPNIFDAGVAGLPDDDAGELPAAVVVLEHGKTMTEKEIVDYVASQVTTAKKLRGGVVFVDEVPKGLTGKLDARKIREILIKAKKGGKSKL
# Procedure, shortened: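 Inhibition of purified Photinus luciferase is measured by luminescence. Substrate levels (D-luciferin, ATP) sit at their KM values. Each compound is tested in a concentration series.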
# [8] = qHTS assay to identify small molecule agonists of the constitutive androstane receptor (CAR) signaling pathway - cell viability counter screen (AID 1224836); also: nearly all actives have a fitted effect of over 45% in size
# Procedure, shortened: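 Multiplexed viability check: HepG2-CYP2B6-hCAR cells, 15-point compound dosing, 0.75 uM PK11195 final, 23 h at 37 C, CellTiter-Fluor fluorescence.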
# [9] = qHTS assay to identify small molecule antagonists of the constitutive androstane receptor (CAR) signaling pathway - cell viability counter screen (AID 1224837); also: nearly all actives have a fitted effect of over 45% in size
# Procedure, shortened: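 To flag cytotoxic false antagonists, HepG2 hCAR/CYP2B6-2.2kb cells were treated 23 hr with 15-concentration compound series and 50 nM CITCO at 37 C/5% CO2; CellTiter-Fluor fluorescence was the measured end point.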
# [10] = molecular target: Nuclear receptor subfamily 1 group I member 3 (Homo sapiens) (UniProt Q14994); experiment: qHTS assay to identify small molecule antagonists of the constitutive androstane receptor (CAR) signaling pathway (AID 1224838);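 also: HepG2 cells stably expressing hCAR with CYP2B6 luciferase reporter stimulated by CITCO; nearly all actives have a fitted effect of over 40% in size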
# Chain of Nuclear receptor subfamily 1 group I member 3 (Homo sapiens) (Q14994 whole entry, looked up): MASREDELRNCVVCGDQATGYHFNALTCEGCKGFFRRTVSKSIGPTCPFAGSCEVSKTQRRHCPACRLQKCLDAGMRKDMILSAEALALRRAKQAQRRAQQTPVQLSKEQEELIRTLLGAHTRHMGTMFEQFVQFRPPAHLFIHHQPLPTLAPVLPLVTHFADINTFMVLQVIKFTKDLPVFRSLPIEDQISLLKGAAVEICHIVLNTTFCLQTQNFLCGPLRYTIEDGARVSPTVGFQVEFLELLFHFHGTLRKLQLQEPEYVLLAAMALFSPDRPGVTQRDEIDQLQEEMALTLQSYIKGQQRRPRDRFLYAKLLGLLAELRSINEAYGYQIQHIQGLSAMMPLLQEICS
# Procedure, shortened: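 Human hepatoma HepG2 cells expressing hCAR and a CYP2B6 promoter (2.2 kb) luciferase construct; compound titration (15 points) with 50 nM CITCO final, 24 h at 37 C/5% CO2; luminescence via ONE-Glo after 30 min at room temperature.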
smiles,measurement,setting,value
O=c1[nH]c(=O)c2[nH]c(=O)[nH]c2[nH]1,activation,[1],3.02% [at 6.98 µM]
same,"activity change, negative = cytotoxicity",[2],9.18% [at 6.97 µM]
same,"activity change, negative = cytotoxicity",[3],-0.439% [at 8.39 µM]
same,"activity, negative = inhibition",[4],2.16% [at 8.39 µM]
same,activation,[5],0.0515% [at 8.36 µM]
same,"viability change, negative = cytotoxic",[6],-1.5% [at 8.39 µM]
same,"activity change, negative = inhibition",[7],-3.23% [at 10.5 µM]
same,"viability change, negative = cytotoxic",[8],-1.86% [at 8.39 µM]
same,"activity change, negative = cytotoxicity",[9],-10.7% [at 8.39 µM]
O=C1CC[C@H](C(=O)N2CCCCC2)N1,Potency,[1],inactive
same,outcome,[2],inactive
same,outcome,[3],inactive
same,Potency,[4],inactive
same,Potency,[5],inactive
same,Potency,[6],inactive
same,Potency,[7],inactive
same,outcome,[8],inactive
same,Potency,[9],inactive
Nc1ccc(S(=O)(=O)NC(=O)c2ccccc2)cc1,Potency,[1],inactive
same,outcome,[2],inactive
same,outcome,[3],inactive
same,Potency,[4],inactive
same,Potency,[5],inactive
same,Potency,[6],inactive
same,Potency,[7],inactive
same,outcome,[8],inactive
same,Potency,[9],inactive
CCCOC(=O)CCCCC(=O)OCCC,Potency,[1],inactive
same,outcome,[2],inactive
same,outcome,[3],inactive
same,Potency,[4],inactive
same,Potency,[5],inactive
same,Potency,[6],inactive
same,Potency,[7],inactive
same,outcome,[8],inactive
same,Potency,[9],inactive
CCCCC(C)C(=O)O (configuration not stated),Potency,[1],inactive
same,outcome,[2],inactive
same,outcome,[3],inactive
same,Potency,[4],inactive
same,Potency,[5],inactive
same,Potency,[6],inactive
same,Potency,[7],inactive
same,outcome,[8],inactive
same,Potency,[9],inactive
NS(=O)(=O)c1cc2c(cc1Cl)NC(CC1CCCC1)NS2(=O)=O (configuration not stated),Potency,[1],inactive
same,outcome,[2],inactive
same,outcome,[3],inactive
same,Potency,[4],inactive
same,Potency,[5],inactive
same,Potency,[6],inactive
same,Potency,[7],inactive
same,outcome,[8],inactive
same,Potency,[9],inactive
CCOC(=O)CC#N,Potency,[1],inactive
same,outcome,[2],inactive
same,outcome,[3],inactive
same,Potency,[4],inactive
same,Potency,[5],inactive
same,Potency,[6],inactive
same,Potency,[7],inactive
same,outcome,[8],inactive
same,Potency,[9],inactive
CC(C)CCCCCCOC(=O)C1CCCCC1C(=O)OCCCCCCC(C)C (configuration not stated),Potency,[1],inactive
same,outcome,[2],inactive
same,outcome,[3],inactive
same,Potency,[4],inactive
same,Potency,[5],inactive
same,Potency,[6],inactive
same,Potency,[7],inactive
same,outcome,[8],inactive
same,Potency,[9],inactive
Cc1cc(O)c2c(c1)C(=O)c1cccc(O)c1C2=O,Potency,[1],inactive
same,outcome,[2],inactive
same,outcome,[3],inactive
same,Potency,[4],inactive
same,Potency,[5],inactive
same,Potency,[6],inactive
same,Potency,[7],inactive
same,outcome,[8],inactive
same,Potency,[9],inactive
FC(F)(F)c1ccc(Cl)cc1Cl,Potency,[1],inactive
same,outcome,[2],inactive
same,outcome,[3],inactive
same,Potency,[4],inactive
same,activation,[5],0.481% (active)
same,Potency,[6],inactive
same,Potency,[7],inactive
same,outcome,[8],inactive
same,Potency,[9],inactive
CC(C)(CO)[C@@H](O)C(=O)NCCCO,Potency,[1],inactive
same,outcome,[2],inactive
same,outcome,[3],inactive
same,Potency,[4],inactive
same,Potency,[5],inactive
same,Potency,[6],inactive
same,Potency,[7],inactive
same,outcome,[8],inactive
same,Potency,[9],inactive
CCCCCC1Nc2cc(C(F)(F)F)c(S(N)(=O)=O)cc2S(=O)(=O)N1 (configuration not stated),Potency,[1],inactive
same,outcome,[2],inactive
same,outcome,[3],inactive
same,Potency,[4],inactive
same,Potency,[5],inactive
same,Potency,[6],inactive
same,Potency,[7],inactive
same,outcome,[8],inactive
same,Potency,[9],inactive
Cc1ccccc1OCC1CO1 (configuration not stated),Potency,[1],inactive
same,outcome,[2],inactive
same,outcome,[3],inactive
same,Potency,[4],inactive
same,Potency,[5],inactive
same,Potency,[6],inactive
same,Potency,[7],inactive
same,outcome,[8],inactive
same,Potency,[9],inactive
Cc1nc([N+](=O)[O-])cn1-c1ccc([N+](=O)[O-])cc1,Potency,[1],inactive
same,outcome,[2],inactive
same,outcome,[3],inactive
same,Potency,[4],inactive
same,Potency,[5],inactive
same,Potency,[6],inactive
same,Potency,[7],inactive
same,outcome,[8],inactive
same,Potency,[9],inactive
CCC(=O)OCCC(C)CCC=C(C)C (configuration not stated),Potency,[1],inactive
same,outcome,[2],inactive
same,outcome,[3],inactive
same,Potency,[4],inactive
same,Potency,[5],inactive
same,Potency,[6],inactive
same,Potency,[7],inactive
same,outcome,[8],inactive
same,Potency,[9],inactive
same,Potency,[10],inactive
CCCCCCCCCCCCCC(=O)OC,Potency,[1],inactive
same,outcome,[2],inactive
same,outcome,[3],inactive
same,Potency,[4],inactive
same,Potency,[5],inactive
same,Potency,[6],inactive
same,Potency,[7],inactive
same,Potency,[9],inactive
CCCO,Potency,[1],inactive
same,outcome,[2],inactive
same,outcome,[3],inactive
same,Potency,[4],inactive
same,Potency,[5],inactive
same,Potency,[6],inactive
same,Potency,[7],inactive
same,outcome,[8],inactive
same,Potency,[9],inactive
NC(Cc1c[nH]c2ccccc12)C(=O)O (configuration not stated),Potency,[1],inactive
same,outcome,[2],inactive
same,outcome,[3],inactive
same,Potency,[4],inactive
same,Potency,[5],inactive
same,Potency,[6],inactive
same,Potency,[7],inactive
same,Potency,[9],inactive
CCOC(=O)CCCCCCCCC(=O)OCC,Potency,[1],inactive
same,outcome,[2],inactive
same,outcome,[3],inactive
same,Potency,[4],inactive
same,Potency,[5],inactive
same,Potency,[6],inactive
same,Potency,[7],inactive
same,outcome,[8],inactive
same,Potency,[9],inactive
same,Potency,[10],inactive
CC(=O)OC(C)c1ccccc1 (configuration not stated),Potency,[1],inactive
same,outcome,[2],inactive
same,outcome,[3],inactive
same,Potency,[4],inactive
same,Potency,[5],inactive
same,Potency,[6],inactive
same,Potency,[7],inactive
same,outcome,[8],inactive
same,Potency,[9],inactive
same,Potency,[10],inactive
O=[Si]=O,Potency,[1],inactive
same,outcome,[2],inactive
same,outcome,[3],inactive
same,Potency,[4],inactive
same,Potency,[5],inactive
same,Potency,[6],inactive
same,Potency,[7],inactive
same,Potency,[9],inactive
C[C@H]1O[C@H](O[C@H]2[C@H](O)[C@@H](O)[C@@H](O[C@H]3[C@H](O)[C@@H](O)[C@H](O)O[C@@H]3CO)O[C@@H]2CO)[C@H](O)[C@@H](O)[C@@H]1N[C@H]1C=C(CO)[C@@H](O)[C@H](O)[C@H]1O,Potency,[1],inactive
same,outcome,[2],inactive
same,outcome,[3],inactive
same,Potency,[4],inactive
same,Potency,[5],inactive
same,Potency,[6],inactive
same,Potency,[7],inactive
same,Potency,[9],inactive

# Reference: PubChem BioAssay (Tox21)
